Assay results: PubChem BioAssay (EPA / NIEHS)
Results filed as inconclusive are left out. Activity calls are given as the source filed them. The calls were made as follows: active = hit-call score of the fitted dose curve at least 0.9, where 1 is the maximum; inconclusive = response in the unintended direction; inactive = score below 0.9.

target: AR (gene 367) (UniProt P10275); assay: ACEA_AR_antagonist_80hr: ACEA Biosciences xCELLigence Real-Time Cell Analysis on Androgen Receptor Antagonism for Proliferation (AID 2283787)
Experimental: ACEA_AR_antagonist is a cell-based, single-readout assay that uses 22Rv1, a human prostate cancer cell line, with measurements taken at 80 hours after chemical dosing in a 384-well plate, although TO5 and TO6 (mc0.srcf) used a 96-well plate. Differences in plate size can be ignored given data normalization.ACEA_AR_antagonist_80hr is one of two assay component(s) measured or calculated from the ACEA_AR assay. It is designed to make measurements of real-time cell-growth kinetics, a form of growth reporter, as detected with electrical impedance signals by Real-Time Cell Electrode Sensor (RT-CES) technology.Data from the assay component ACEA_AR_antagonist_80hr was analyzed in the positive analysis fitting direction relative to DMSO as the negative control and baseline of activity. Using a type of growth reporter, measures of the cells for loss-of-signal activity can be used to understand the signaling at the pathway-level as they relate to the gene AR. Furthermore, this assay endpoint can be referred to as a primary readout, because this assay has produced multiple assay endpoints where this one serves a signaling function. To generalize the intended target to other relatable targets, this assay endpoint is annotated to the nuclear receptor intended target family, where the subfamily is steroidal.
The xCELLigence system Multi-E-Plate stations were used to measure the time-dependent response to chemicals. Each compound was tested in an eight-point, 1:4 serial dilution series starting at a maximum final concentration of 100 uM. A maximum starting concentration of 0.5% DMSO was present in the 100 uM chemical samples and was diluted along with the test article dilution series. The screen was performed in biological duplicate using two separate, 96-well, E-Plates 96 for each dilution series (n = 2). Positive controls (MG132 and testosterone) and a negative control (assay media) were tested in quadruplicate on each testing plate. […] Reference compounds were tested with 8 concentrations with 1:5 serial dilutions. All screening was carried out by ACEA Biosciences, Inc. (San Diego, CA). 22Rv1 cells purchased from ATCC were maintained in media supplemented with 10% fetal bovine serum (FBS). Before screening, 22Rv1 cells were preconditioned in assay medium. Cells were then detached and seeded in E-Plates 96 in assay medium. After overnight monitoring of growth once every hour, compounds were added to […] cells and remained in the medium until the end of the experiment. Cellular responses were then recorded once every 5 min for the first 5 h, and once every hour for an additional 100 h.

Chain of AR (gene 367) (P10275 whole entry, looked up): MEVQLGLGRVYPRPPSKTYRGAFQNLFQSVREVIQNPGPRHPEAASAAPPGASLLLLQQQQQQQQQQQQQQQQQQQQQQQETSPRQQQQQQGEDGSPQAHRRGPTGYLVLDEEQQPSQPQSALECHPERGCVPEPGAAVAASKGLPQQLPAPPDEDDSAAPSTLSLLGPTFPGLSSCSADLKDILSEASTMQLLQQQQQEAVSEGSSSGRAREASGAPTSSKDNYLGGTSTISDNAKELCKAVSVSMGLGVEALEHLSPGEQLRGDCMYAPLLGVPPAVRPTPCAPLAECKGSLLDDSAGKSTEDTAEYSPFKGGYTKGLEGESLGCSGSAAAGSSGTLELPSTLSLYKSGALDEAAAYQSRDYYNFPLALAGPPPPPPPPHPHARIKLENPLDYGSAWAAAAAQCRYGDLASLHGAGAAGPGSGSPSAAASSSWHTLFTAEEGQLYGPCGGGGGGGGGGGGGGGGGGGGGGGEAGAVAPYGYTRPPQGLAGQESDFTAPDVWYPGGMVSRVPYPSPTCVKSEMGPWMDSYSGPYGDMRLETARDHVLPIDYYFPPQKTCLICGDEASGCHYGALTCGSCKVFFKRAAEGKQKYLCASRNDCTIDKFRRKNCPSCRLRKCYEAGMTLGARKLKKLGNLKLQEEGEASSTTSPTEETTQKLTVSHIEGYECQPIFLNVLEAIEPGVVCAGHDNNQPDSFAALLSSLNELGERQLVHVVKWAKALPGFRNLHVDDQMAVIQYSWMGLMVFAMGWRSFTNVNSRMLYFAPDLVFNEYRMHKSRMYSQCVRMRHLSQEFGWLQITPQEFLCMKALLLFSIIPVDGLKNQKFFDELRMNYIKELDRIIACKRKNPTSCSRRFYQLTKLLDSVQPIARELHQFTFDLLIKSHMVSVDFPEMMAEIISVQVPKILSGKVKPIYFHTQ

| SMILES | AC50 | outcome |
| --- | --- | --- |
| Cc1ccc(-c2c(Cl)nc(C#N)n2S(=O)(=O)N(C)C)cc1 | 14.1 µM (active) | – |
| O=C(Nc1ccccc1)Nc1ccnc(Cl)c1 | 33.4 µM (active) | – |
| N#Cc1cc(Br)c(O)c(Br)c1 | 53.5 µM (active) | – |
| Cc1cc(Cl)ccc1OCC(=O)O | – | inactive |
| CC1=C(C(=O)Nc2ccccc2)SCCO1 | – | inactive |
| CCON=C(CC)C1=C(O)CC(c2c(C)cc(C)cc2C)CC1=O (stereo not drawn) | – | inactive |
| CN(C)C(=S)SSC(=S)N(C)C | 20.6 µM (active) | – |
| CO/C=C(/C(=O)OC)c1ccccc1Oc1cc(Oc2ccccc2C#N)ncn1 | 61.2 µM (active) | – |
| CCCCNC(=O)n1c(NC(=O)OC)nc2ccccc21 | 71.7 µM (active) | – |
| CS/C(C)=N/OC(=O)N(C)SN(C)C(=O)O/N=C(\C)SC | 76.7 µM (active) | – |
| CCCC1COC(Cn2cncn2)(c2ccc(Cl)cc2Cl)O1 (stereo not drawn) | 76.1 µM (active) | – |
| CCOC(=O)CC(SP(=S)(OC)OC)C(=O)OCC (stereo not drawn) | 88.6 µM (active) | – |
| N#Cc1nn(-c2c(Cl)cc(C(F)(F)F)cc2Cl)c(N)c1S(=O)C(F)(F)F (stereo not drawn) | 58 µM (active) | – |
